# Assay results: article PMC8384837, “Expanding the binding specificity for RNA recognition by a PUF domain”
# Substitutions are numbered along the chain they refer to.
# Assays:
# Assay in all cases: yeast three-hybrid, YBZ-1, SC-Leu-His + 0.5 mM 3-AT, 4 days
# Conditions in all cases: tags: N-Gal4 AD-HA kept; label: inside an RPR1-promoter hybrid RNA with tandem MS2 sites; ssRNA
# PUM1 PUF domain R5-DRL = PUM1 PUF domain R5-DRL (Homo sapiens, UniProt Q14671 828-1176, C1007D;Q1011L)
# How it was run: (§1)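 The interaction score is the log change in how often each variant appears, from input to selection. Frequencies came from PCR-amplified, Illumina-sequenced repeat regions of Pumilio-1 PUF domain libraries grown in strain YBZ-1 (LexA–MS2 coat fusion, HIS3 reporter) alongside matching RNA elements. Input plates were SC-Leu and selection plates were SC-Leu-His + 0.5 mM 3-AT, each for four days, and the log2 calculation used a pseudocount of 1 where a variant was absent.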
# PUM1 PUF domain R5-KYK = PUM1 PUF domain R5-KYK (Homo sapiens, UniProt Q14671 828-1176, C1007K;R1008Y;Q1011K)
# How it was run: as §1
# PUM1 PUF domain R8-HYC = PUM1 PUF domain R8-HYC (Homo sapiens, UniProt Q14671 828-1176, N1122H;Q1126C)
# How it was run: as §1
# PUM1 PUF domain R5-ERG = PUM1 PUF domain R5-ERG (Homo sapiens, UniProt Q14671 828-1176, C1007E;Q1011G)
# How it was run: as §1
# PUM1 PUF domain R5-LHV = PUM1 PUF domain R5-LHV (Homo sapiens, UniProt Q14671 828-1176, C1007L;R1008H;Q1011V)
# How it was run: as §1
# PUM1 PUF domain R4-SRV = PUM1 PUF domain R4-SRV (Homo sapiens, UniProt Q14671 828-1176, N971S;H972R;Q975V)
# How it was run: as §1
# PUM1 PUF domain R5-PRC = PUM1 PUF domain R5-PRC (Homo sapiens, UniProt Q14671 828-1176, C1007P;Q1011C)
# How it was run: as §1
# PUM1 PUF domain R3-IRV = PUM1 PUF domain R3-IRV (Homo sapiens, UniProt Q14671 828-1176, C935I;Q939V)
# How it was run: as §1
# PUM1 PUF domain R6-AFQ = target: T1, PUM1 PUF domain R6-AFQ (Homo sapiens, UniProt Q14671 828-1176, N1043A;Y1044F)
# T1 sequence: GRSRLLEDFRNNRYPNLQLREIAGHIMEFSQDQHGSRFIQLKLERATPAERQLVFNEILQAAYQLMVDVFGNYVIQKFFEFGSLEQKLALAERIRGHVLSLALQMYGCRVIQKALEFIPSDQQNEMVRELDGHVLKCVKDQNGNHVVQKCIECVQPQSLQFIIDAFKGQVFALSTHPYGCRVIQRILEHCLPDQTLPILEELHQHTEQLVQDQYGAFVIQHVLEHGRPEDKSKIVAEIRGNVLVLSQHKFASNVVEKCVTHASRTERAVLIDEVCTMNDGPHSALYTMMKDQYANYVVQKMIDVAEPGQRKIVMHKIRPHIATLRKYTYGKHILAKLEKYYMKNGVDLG
# How it was run: as §1
# PUM1 PUF domain R4-FGA = PUM1 PUF domain R4-FGA (Homo sapiens, UniProt Q14671 828-1176, N971F;H972G;Q975A)
# How it was run: as §1
# PUM1 PUF domain R1-RLE = PUM1 PUF domain R1-RLE (Homo sapiens, UniProt Q14671 828-1176, S863R;R864L;Q867E)
# How it was run: as §1
# PUM1 PUF domain R7-KPM = PUM1 PUF domain R7-KPM (Homo sapiens, UniProt Q14671 828-1176, S1079K;N1080P;E1083M)
# How it was run: as §1
# PUM1 PUF domain R6-CFE = target: T2, PUM1 PUF domain R6-CFE (Homo sapiens, UniProt Q14671 828-1176, N1043C;Y1044F;Q1047E)
# T2 sequence: T1 sequence with A216C, Q220E
# How it was run: as §1
# Chain of PUM1 PUF domain R5-KYK (Q14671 828-1176 C1007K/R1008Y/Q1011K): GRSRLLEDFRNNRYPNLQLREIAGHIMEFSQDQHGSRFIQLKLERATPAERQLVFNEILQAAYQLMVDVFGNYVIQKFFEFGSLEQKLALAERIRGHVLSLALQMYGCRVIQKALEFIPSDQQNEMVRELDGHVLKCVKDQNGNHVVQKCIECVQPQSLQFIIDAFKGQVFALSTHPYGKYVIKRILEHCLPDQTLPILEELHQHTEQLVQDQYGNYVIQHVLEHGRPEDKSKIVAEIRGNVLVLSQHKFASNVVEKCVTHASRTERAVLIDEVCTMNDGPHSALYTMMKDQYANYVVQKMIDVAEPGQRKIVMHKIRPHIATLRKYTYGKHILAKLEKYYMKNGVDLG
# Chain of PUM1 PUF domain R5-DRL (Q14671 828-1176 C1007D/Q1011L): as the sequence (Q14671 828-1176 C1007K/R1008Y/Q1011K) above, with K180D, Y181R, K184L counted along it
# Chain of PUM1 PUF domain R1-RLE (Q14671 828-1176 S863R/R864L/Q867E): as the sequence (Q14671 828-1176 C1007K/R1008Y/Q1011K) above, with S36R, R37L, Q40E, K180C, Y181R, K184Q counted along it
# Chain of PUM1 PUF domain R8-HYC (Q14671 828-1176 N1122H/Q1126C): as the sequence (Q14671 828-1176 C1007K/R1008Y/Q1011K) above, with K180C, Y181R, K184Q, N295H, Q299C counted along it
# Chain of PUM1 PUF domain R5-ERG (Q14671 828-1176 C1007E/Q1011G): as the sequence (Q14671 828-1176 C1007K/R1008Y/Q1011K) above, with K180E, Y181R, K184G counted along it
# Chain of PUM1 PUF domain R7-KPM (Q14671 828-1176 S1079K/N1080P/E1083M): as the sequence (Q14671 828-1176 C1007K/R1008Y/Q1011K) above, with K180C, Y181R, K184Q, S252K, N253P, E256M counted along it
sequence,measurement,setting,value
GGCUAGAACUAGUGGAUCCCCCGGCGCCCGGCGGCUCGAGCCCGGGUAAGUGUAAAUAGUCUGCAUGCCGCCGGGCGCCAUGCCUGCAGGUCGACUCUAGAAAACAUG,binding signal,PUM1 PUF domain R5-DRL,2.34 log2 enrichment (interaction score)
same,binding signal,PUM1 PUF domain R5-KYK,2.74 log2 enrichment (interaction score)
same,binding signal,PUM1 PUF domain R8-HYC,3.69 log2 enrichment (interaction score)
same,binding signal,PUM1 PUF domain R5-ERG,3.47 log2 enrichment (interaction score)
same,binding signal,PUM1 PUF domain R5-LHV,3.57 log2 enrichment (interaction score)
same,binding signal,PUM1 PUF domain R4-SRV,3.51 log2 enrichment (interaction score)
same,binding signal,PUM1 PUF domain R5-PRC,4.13 log2 enrichment (interaction score)
same,binding signal,PUM1 PUF domain R3-IRV,2.93 log2 enrichment (interaction score)
same,binding signal,PUM1 PUF domain R6-AFQ,3.75 log2 enrichment (interaction score)
same,binding signal,PUM1 PUF domain R4-FGA,1.37 log2 enrichment (interaction score)
GGCUAGAACUAGUGGAUCCCCCGGCGCCCGGCGGCUCGAGCCCGGGUAAGUGUACAUAGUCUGCAUGCCGCCGGGCGCCAUGCCUGCAGGUCGACUCUAGAAAACAUG,binding signal,PUM1 PUF domain R4-SRV,0.98 log2 enrichment (interaction score)
same,binding signal,PUM1 PUF domain R4-FGA,3.23 log2 enrichment (interaction score)
GGCUAGAACUAGUGGAUCCCCCGGCGCCCGGCGGCUCGAGCCCGGGUAAGUGUAAAUCGUCUGCAUGCCGCCGGGCGCCAUGCCUGCAGGUCGACUCUAGAAAACAUG,binding signal,PUM1 PUF domain R1-RLE,2.67 log2 enrichment (interaction score)
GGCUAGAACUAGUGGAUCCCCCGGCGCCCGGCGGCUCGAGCCCGGGUAAGUCUAAAUAGUCUGCAUGCCGCCGGGCGCCAUGCCUGCAGGUCGACUCUAGAAAACAUG,binding signal,PUM1 PUF domain R7-KPM,3.19 log2 enrichment (interaction score)
GGCUAGAACUAGUGGAUCCCCCGGCGCCCGGCGGCUCGAGCCCGGGUAAGUGAAAAUAGUCUGCAUGCCGCCGGGCGCCAUGCCUGCAGGUCGACUCUAGAAAACAUG,binding signal,PUM1 PUF domain R6-CFE,6.12 log2 enrichment (interaction score)
